# Calls of active or inactive are those of the source. Unless noted, the rule behind the calls is not given here.
# Test: cell viability in Huh7 cells, primary screen, cytotoxicity control for HCV replication inhibitor project, CellTiter-Glo luminescence, basal, 48 h (AID 1143);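 note: Huh7 hepatoma cells carrying a hepatitis C replication reporter with no stimulus; test concentration not given here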
# Details: Huh7 HCV replicon, higher = more signal, called active from +8 up or from −8 down
row,SMILES,z-score
1,CC[C@@H](O[Si](C#C[Si](C(C)C)(C(C)C)C(C)C)(C(C)C)C(C)C)c1cn(Cc2cccc(Cl)c2)nn1,0.139 (inactive)
2,C=C(CCCC)/C(=C/C[C@@H](OC(C)=O)c1cccc(OCCO)c1)c1cc(C(=O)OC)ccc1OC,-0.917 (inactive)
3,CCCN1C(=O)[C@@]2(c3ccc([N+](=O)[O-])cc3)CC(=O)N(C3CCCCC3)[C@@H]2c2ccc(CO)cc21,0.677 (inactive)
4,O=C1O[C@H](c2ccccc2)[C@H](c2ccccc2)N2[C@H]1[C@@H](C(=O)N1CCN(c3ncccn3)CC1)[C@]1(C(=O)Nc3ccc(C#CC4(O)CCCCCC4)cc31)[C@H]2c1ccc(O)cc1,-2.43 (inactive)
5,CC[C@@H](O[Si](C#C[Si](C(C)C)(C(C)C)C(C)C)(C(C)C)C(C)C)c1cn([C@H](CO)Cc2ccccc2)nn1,0.0926 (inactive)
6,[N-]=[N+]=NCc1ccccc1[C@H]1OC(c2ccc(OCCCO)cc2)=N[C@@]1(CCS(=O)(=O)c1ccccc1)C(=O)O,-0.0569 (inactive)
7,COC(=O)[C@@]1(Cc2ccc(F)cc2)[C@H]2c3cc(C(=O)N4CCCC4)n(Cc4ccc(OC(F)(F)F)cc4)c3C[C@H]2CN1C(=O)c1ccccc1,-0.0066 (inactive)
8,CC(C)(C)OC(=O)CC[C@]1(C(N)=O)N=C(c2ccc(OCCCO)cc2)O[C@H]1c1ccccc1N=[N+]=[N-],-0.284 (inactive)
9,O=C1OCC=C[C@H]2OC34C=CCN(Cn5nnc6ccccc65)C(=O)[C@H]3N(CCO)C(=O)[C@@H]4[C@@H]12 (some centres undefined),0.473 (inactive)
10,COc1cccc(C)c1NC(=O)O[C@H]1[C@H](OC(=O)Nc2ccc3c(c2)OCO3)[C@H](OC(=O)Nc2ccc3c(c2)OCO3)[C@@H](OC)O[C@@H]1CO,-2.59 (inactive)
11,CN1C(=O)C2C=CC(C(O)c3cccs3)N(N(c3ccccc3)c3ccccc3)C2C1=O (centres undefined),0.114 (inactive)
12,[N-]=[N+]=NCc1ccccc1[C@H]1OC(c2ccc(OCCCO)cc2)=N[C@@]1(Cc1ccccc1N=[N+]=[N-])C(=O)O,-1.16 (inactive)
13,C[C@H]1C2[C@H](Cc3ccccc3)NC(=O)[C@]23C(=O)N[C@@H](Cc2ccccc2)C(=O)N2CCC[C@H]2C(=O)NC/C=C/CC/C=C/C3[C@@H]2O[C@]12C (some centres undefined),-2.38 (inactive)
14,COc1ccc(C(=O)Nc2ccc(CN3C(=O)[C@]4(O[C@H](CC(=O)N(CCO)Cc5ccccc5)[C@@H]([Si](C)(C)c5ccc(OC)cc5)[C@@H]4C)c4ccccc43)cc2)cc1,-4.06 (inactive)
15,CCCC=C(CCC)[C@@H](NC(=O)c1ccc(C(=O)OC)cc1)c1ccc(C(=O)OC)cc1,-2.2 (inactive)
16,O=C1C2C=CC(C(O)c3ccccn3)N(Nc3ccc([N+](=O)[O-])cc3)C2C(=O)N1c1ccccc1 (centres undefined),-0.476 (inactive)
17,O=C1C2C=CC(C(O)C3CCCCC3)N(Nc3ccccc3F)C2C(=O)N1c1ccccc1 (centres undefined),-2.88 (inactive)
18,C=C(CCCC)/C(=C/C[C@@H](OC(C)=O)c1ccc(OCCO)cc1)c1cc(C(=O)OC)ccc1OC,-3.57 (inactive)

# Test: P. aeruginosa biofilm formation inhibitors, primary screen, PAO1 strain, BacTiter-Glo luminescence, LB-PBS (AID 1144)
# Details: 12 h, higher = more signal
row,SMILES,z-score
1,CCOC(=O)C1=C[C@@H](C(C)(C)C)N(S(=O)(=O)c2ccc(C)cc2)[C@H]1c1ccc(OC)cc1,-0.0448 (inactive)
2,CCCCC(=C=CC[C@H](O)c1ccccc1OCCO)CCO,0.235 (inactive)
3,C=CCC(OC(C)=O)[C@@H]1[C@@H](N(Cc2cccc3ccccc23)C(=O)c2ccc(C)cc2)c2cc(OCCCO)ccc2N1C(=O)Cc1ccc2ccccc2c1 (some centres undefined),-0.234 (inactive)
4,COC(=O)[C@@]1(Cc2ccc(F)cc2)[C@@H]2C(=CC(=O)[C@H]2CC(=O)C(=O)N2CCCC2)CN1C(=O)c1ccccc1,0.137 (inactive)
5,COCCCNC(=O)[C@@]1(c2ccc([N+](=O)[O-])cc2)CC(=O)N(C2CCCCC2)[C@@H]1c1ccc(CO)cc1I,0.239 (inactive)
6,C=CCOC(=O)[C@H]1[C@@H]2C(=O)O[C@@H](c3ccccc3)[C@@H](c3ccccc3)N2[C@@H](c2ccc(OCCOC(=O)[C@H]3C[C@H]4C(=O)NCC(=O)N4[C@H]3c3ccc(O)cc3)cc2)[C@]12C(=O)Nc1ccccc12,-0.799 (inactive)
7,CC1CC/C=C\[C@H]2OC34C=CCN(CCN5CCOCC5)C(=O)[C@H]3N(C(CO)C(C)C)C(=O)[C@@H]4C2C(=O)O1 (some centres undefined),1.52 (inactive)
8,CC(C)c1ccc(NN2C(C(O)c3ccccc3)C=CC3C(=O)N(c4ccccc4)C(=O)C32)cc1 (centres undefined),-0.89 (inactive)
9,[N-]=[N+]=Nc1ccccc1C[C@@]1(C(=O)NCC(O)CO)N=C(c2ccc(OCCCO)cc2)O[C@@H]1c1ccccc1N=[N+]=[N-] (some centres undefined),-0.0717 (inactive)
10,C=C(CCCC)C(=O)CC[C@@H](OC(C)=O)c1ccc(OCCO)cc1,-1.12 (inactive)
11,CN1C(=O)C2CC=C(C3=CCO[C@@H]3[C@H]3CCCN3S(=O)(=O)c3ccccc3[N+](=O)[O-])CC2C1=O (some centres undefined),0.0769 (inactive)
12,CC(C)[Si](C#Cc1ccccc1)(O[C@H](c1ccccc1)c1cn(Cc2ccccc2)nn1)C(C)C,-0.519 (inactive)
13,COCCOC(=O)N1C(=O)[C@@]2(c3cc(C#CCNC(N)=O)ccc31)[C@H](C(N)=O)[C@H]1C(=O)O[C@H](c3ccccc3)[C@H](c3ccccc3)N1[C@@H]2c1ccc(O)cc1,-0.204 (inactive)
14,[N-]=[N+]=NCc1ccccc1C[C@]1(C(=O)N2CCCCC2)COC(c2ccc(OCCCO)cc2)=N1,-0.919 (inactive)
15,C=CCNC(=O)[C@H]1[C@@H]2C(=O)O[C@@H](c3ccccc3)[C@@H](c3ccccc3)N2[C@@H](c2ccc(OCCO)cc2)[C@]12C(=O)N(C(=O)OCCOC)c1ccc(C#CCC(C(=O)OC)C(=O)OC)cc12,0.0229 (inactive)
16,CCCCC(=C=CC[C@@H](O)c1ccccc1OCCO)C[C@@H](O)c1ccccn1,-0.138 (inactive)
17,COC(=O)C(CC#Cc1ccc2c(c1)[C@]1(C(=O)N2)[C@H](C(=O)NC[C@H](O)c2ccccc2)[C@H]2C(=O)O[C@H](c3ccccc3)[C@H](c3ccccc3)N2[C@@H]1c1ccc(O)cc1)C(=O)OC,1.07 (inactive)
18,COCCOC(=O)N1C(=O)[C@@]2(c3cc(C#CC4=CCCCC4)ccc31)[C@H](c1ccc(O)cc1)N1[C@H](c3ccccc3)[C@H](c3ccccc3)OC(=O)[C@H]1[C@@H]2C(=O)N1CCc2cc(OC)c(OC)cc2C1,0.315 (inactive)

row,SMILES,z-score
1,CC[C@@H](O[Si](C#C[Si](C(C)C)(C(C)C)C(C)C)(C(C)C)C(C)C)c1cn(Cc2cccc(Cl)c2)nn1,-0.14 (inactive)
2,C=C(CCCC)/C(=C/C[C@@H](OC(C)=O)c1cccc(OCCO)c1)c1cc(C(=O)OC)ccc1OC,0.198 (inactive)
3,CCCN1C(=O)[C@@]2(c3ccc([N+](=O)[O-])cc3)CC(=O)N(C3CCCCC3)[C@@H]2c2ccc(CO)cc21,-0.0723 (inactive)
4,O=C1O[C@H](c2ccccc2)[C@H](c2ccccc2)N2[C@H]1[C@@H](C(=O)N1CCN(c3ncccn3)CC1)[C@]1(C(=O)Nc3ccc(C#CC4(O)CCCCCC4)cc31)[C@H]2c1ccc(O)cc1,-0.759 (inactive)
5,CC[C@@H](O[Si](C#C[Si](C(C)C)(C(C)C)C(C)C)(C(C)C)C(C)C)c1cn([C@H](CO)Cc2ccccc2)nn1,-0.805 (inactive)
6,[N-]=[N+]=NCc1ccccc1[C@H]1OC(c2ccc(OCCCO)cc2)=N[C@@]1(CCS(=O)(=O)c1ccccc1)C(=O)O,0.637 (inactive)
7,COC(=O)[C@@]1(Cc2ccc(F)cc2)[C@H]2c3cc(C(=O)N4CCCC4)n(Cc4ccc(OC(F)(F)F)cc4)c3C[C@H]2CN1C(=O)c1ccccc1,-0.679 (inactive)
8,CC(C)(C)OC(=O)CC[C@]1(C(N)=O)N=C(c2ccc(OCCCO)cc2)O[C@H]1c1ccccc1N=[N+]=[N-],0.303 (inactive)
9,O=C1OCC=C[C@H]2OC34C=CCN(Cn5nnc6ccccc65)C(=O)[C@H]3N(CCO)C(=O)[C@@H]4[C@@H]12 (some centres undefined),1.43 (inactive)
10,COc1cccc(C)c1NC(=O)O[C@H]1[C@H](OC(=O)Nc2ccc3c(c2)OCO3)[C@H](OC(=O)Nc2ccc3c(c2)OCO3)[C@@H](OC)O[C@@H]1CO,1.05 (inactive)
11,CN1C(=O)C2C=CC(C(O)c3cccs3)N(N(c3ccccc3)c3ccccc3)C2C1=O (centres undefined),-0.176 (inactive)
12,[N-]=[N+]=NCc1ccccc1[C@H]1OC(c2ccc(OCCCO)cc2)=N[C@@]1(Cc1ccccc1N=[N+]=[N-])C(=O)O,0.159 (inactive)
13,C[C@H]1C2[C@H](Cc3ccccc3)NC(=O)[C@]23C(=O)N[C@@H](Cc2ccccc2)C(=O)N2CCC[C@H]2C(=O)NC/C=C/CC/C=C/C3[C@@H]2O[C@]12C (some centres undefined),-0.165 (inactive)
14,COc1ccc(C(=O)Nc2ccc(CN3C(=O)[C@]4(O[C@H](CC(=O)N(CCO)Cc5ccccc5)[C@@H]([Si](C)(C)c5ccc(OC)cc5)[C@@H]4C)c4ccccc43)cc2)cc1,0.52 (inactive)
15,CCCC=C(CCC)[C@@H](NC(=O)c1ccc(C(=O)OC)cc1)c1ccc(C(=O)OC)cc1,0.668 (inactive)
16,O=C1C2C=CC(C(O)c3ccccn3)N(Nc3ccc([N+](=O)[O-])cc3)C2C(=O)N1c1ccccc1 (centres undefined),-0.277 (inactive)
17,O=C1C2C=CC(C(O)C3CCCCC3)N(Nc3ccccc3F)C2C(=O)N1c1ccccc1 (centres undefined),-0.469 (inactive)
18,C=C(CCCC)/C(=C/C[C@@H](OC(C)=O)c1ccc(OCCO)cc1)c1cc(C(=O)OC)ccc1OC,0.412 (inactive)

# Reference: PubChem BioAssay
